Hits are enriched below; roughly 5.4% of the tested compounds scored in any of these assays.
Sm TGR block: qHTS Assay for the Inhibitors of Schistosoma Mansoni Peroxiredoxins | 3% of 360,000 active | purified TGR, DTNB reduction, TNB absorbance 405 nm | Potency, µM (series often up to 114 µM), without a hit: at the highest dose activity change, negative = inhibition, actives largely listed as inhibitors | Schistosoma mansoni thioredoxin glutathione reductase (TGR), Q962Y6; active = well fitted inhibition curve with a large enough effect; inconclusive = small, poorly fitted or top-dose-only effect; inactive = no such curve, though single readings can be large or run the other way; also: nearly all actives have a fitted effect of over 60% in size
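First, TGR (20 nM dispensed) and NADPH were mixed with compound. Second, a 15 min room-temperature incubation followed. Third, further NADPH and then DTNB were added to start the reaction. Finally, TNB absorbance was monitored kinetically.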
FMDV inh: High Throughput Screening for Foot and Mouth Disease Virus Antivirals | FMDV antiviral cell-based qHTS | Potency, µM (top dose mostly 57.9 µM), inactives show top-dose activity change, negative = inhibition, hits mostly inhibitors | 1.2% of 410,000 active; calls by dose curve; tested in HEK293T cells; also: read-out not given here; nearly all actives have a fitted effect of over 45% in size
Vaccinia mCherry: qHTS for Stage-Specific Inhibitors of Vaccinia Orthopoxvirus: mCherry Reporter Primary qHTS; Vaccinia virus mCherry reporter infection, fluorescence; Potency, µM (titrated, usually from 36.5 µM), without a hit: at the top dose activity change, negative = inhibition, most hits filed as inhibitors; 0.63% of 310,000 active; calls by dose curve; tested in A549 cells; also: nearly all actives have a fitted effect of over 35% in size
Vaccinia Venus: qHTS for Stage-Specific Inhibitors of Vaccinia Orthopoxvirus: Venus Reporter Primary qHTS | Vaccinia virus Venus reporter expression, fluorescence | Potency, µM (doses to about 36.5 µM), for inactives: at the highest dose activity change, negative = inhibition, hits mostly inhibitors | 0.46% of 330,000 active; calls by dose curve; tested in A549 cells; also: nearly all actives have a fitted effect of over 30% in size
Lassa entry inh: qHTS for Inhibitors of binding or entry into cells for Lassa Virus; Lassa virus pseudotype entry inhibition, cell reporter; Potency, µM (series often up to 37.9 µM), inactives show top-dose activity change, negative = inhibition, hits mostly inhibitors; 1.2% of 300,000 active; AID 540256, 2011; calls by dose curve; tested in HEK293 cells; also: nearly all actives have a fitted effect of over 50% in size
MARV entry inh: qHTS for inhibitors of binding or entry into cells for Marburg Virus; Marburg virus pseudotyped entry inhibition, cell reporter; Potency, µM (top dose mostly 37.8 µM), for inactives: at the highest dose activity change, negative = inhibition, hits mostly inhibitors; 1.8% of 300,000 active; calls by dose curve; tested in HEK293 cells
Numbers without * were called inactive; [ ] = another dose, or the depositor's remark. % is scaled to controls: 0 for no effect and ±100 for the full control effect; potency is read from the fitted curve at half-maximal effect.

For CCn1c(N2CCC(Cc3ccccc3)CC2)nc2c1c(=O)[nH]c(=O)n2C the results were Sm TGR block 6%, FMDV inh 28µM*, Vaccinia mCherry inconclusive, Vaccinia Venus -26%, Lassa entry inh inconclusive and MARV entry inh inconclusive.
Screening O=C1CC[C@@H](C(=O)NCC2Cc3cc(Cl)cc(-c4ccc5[nH]ccc5c4)c3O2)N1 (stereo partly drawn) returned FMDV inh -15%, Vaccinia mCherry -20% and Vaccinia Venus 5%.
Screening CC(Sc1n[nH]c(=O)[nH]c1=O)C(=O)OCc1ccccc1 (stereo not drawn) returned Sm TGR block -1%, FMDV inh -3%, Vaccinia Venus -7%, Lassa entry inh -5% and MARV entry inh -11%.
`Cc1ccc(-c2nnn(CC(=O)N(Cc3ccco3)C(C(=O)NC(C)(C)C)c3cccs3)n2)o1` (stereo not drawn) gave Sm TGR block 18µM*, FMDV inh -21%, Lassa entry inh -6% and MARV entry inh inconclusive.
`CCCCCNCc1ccc(OCc2ccc(Cl)nc2)c(OC)c1` gave Sm TGR block 3%, FMDV inh -6%, Vaccinia mCherry -12%, Vaccinia Venus -16%, Lassa entry inh -10% and MARV entry inh inconclusive.
Screening CCCCS(=O)(=O)N1CN(S(=O)(=O)CCCC)C2NC(=O)NC21 (stereo not drawn) returned Sm TGR block 35µM*, FMDV inh 33%, Lassa entry inh 10% and MARV entry inh 15%.
For O=C(c1ccc(S(=O)(=O)c2cccc(Cl)c2)c([N+](=O)[O-])c1)N1CCN(c2ccccn2)CC1 the results were Sm TGR block 3.5µM*, FMDV inh 16µM*, Vaccinia mCherry -17%, Vaccinia Venus -8%, Lassa entry inh inconclusive and MARV entry inh 7.1µM*.
Cc1nc(C)c(CC(=O)N2CCOc3ccc(CN4CCOCC4)cc3C2)s1 was read as FMDV inh -9%, Vaccinia mCherry -8% and Vaccinia Venus -6%.
Screening O=C1NC(=O)N(c2cccc(Cl)c2)C(=O)/C1=C\c1ccc(Sc2nc3ccccc3[nH]2)o1 returned Sm TGR block 7.1µM*, FMDV inh -18%, Vaccinia mCherry inactive, Vaccinia Venus inactive, Lassa entry inh 1% and MARV entry inh 19%.
For COC(=O)c1ccc2c(=O)[nH]c(CCl)nc2c1 the results were Sm TGR block inconclusive, FMDV inh inconclusive, Vaccinia mCherry inactive, Vaccinia Venus -15%, Lassa entry inh inconclusive and MARV entry inh 13µM*.
`O=c1c2ccccc2sc2ccc(NCCCN3CCOCC3)cc12` gave FMDV inh 11%, Vaccinia mCherry -5% and Vaccinia Venus -2%.
Screening Cc1c(Cl)cccc1NC(=O)COC(=O)c1c2c(nc3ccccc13)CCN(Cc1ccccc1)C2 returned Sm TGR block 17%, FMDV inh inconclusive, Vaccinia mCherry 11µM*, Vaccinia Venus inconclusive, Lassa entry inh inconclusive and MARV entry inh 2.6µM*.
For c1ccc2c(C3=NNC(=NC4CCCCC4)SC3)c[nH]c2c1 the results were Sm TGR block 0%, FMDV inh 34%, Lassa entry inh 2% and MARV entry inh 0%.
`CC(=O)OCC1=C(C(=O)O)N2C(=O)[C@@H](NC(=O)CSc3ccncc3)[C@H]2SC1` gave Sm TGR block 45µM*, FMDV inh -4%, Vaccinia mCherry 2%, Vaccinia Venus 8%, Lassa entry inh 2% and MARV entry inh inconclusive.
`N/C(Cc1nc(-c2ccc(Cl)cc2)cs1)=N\O` gave MARV entry inh 6%.
`Cc1ccc(-c2nc(=S)c3c(n2Cc2ccco2)CC(C)(C)OC3)cc1` gave Sm TGR block -18%, FMDV inh inconclusive, Lassa entry inh -18% and MARV entry inh 13µM*.
Screening CN(C)CCCN1C(=O)C(=O)/C(=C(/O)c2ccccc2)C1c1ccccn1 (stereo not drawn) returned Sm TGR block -20% and MARV entry inh 8%.

Screens deposited in PubChem BioAssay by National Center for Advancing Translational Sciences (NCATS).
